DT40 TDP1 CPT: growth inhibition of DT40 Tdp1-/-;hTDP1 cells with camptothecin (screen for TDP1 inhibitors). AID 686979. Potency, µM (titrated, usually from 46.2 µM), without a hit: at the top dose activity change, negative = growth inhibition, usual class: inhibitors. chicken DT40 Tdp1-/-;hTDP1 cells + 20 nM CPT, ATP luminescence, 48 h. actives 12% (n = 420,000); further: on the % scale 0 is the no-effect control and ±100 the full control effect; nearly all actives have a fitted effect of over 55% in size
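Chicken DT40 Tdp1-/- cells stably complemented with human TDP1 were seeded at 400 cells/well in medium containing 20 nM camptothecin, exposed to pin-transferred compounds, and grown at 37 °C for at least 48 hr. Viability was read as ATP luminescence.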
DT40 TDP1 no CPT: qHTS for Inhibitors of human tyrosyl-DNA phosphodiesterase 1 (TDP1): qHTS in cells in absence of CPT; actives 15% (n = 420,000); AID 686978, 2013; Potency, µM (series often up to 46.2 µM), inactives show at the top dose activity change, negative = growth inhibition, usual class: inhibitors; DT40 Tdp1-/- hTDP1 cells, no CPT, ATP luminescence, 48 h; further: on the % scale 0 is the no-effect control and ±100 the full control effect; nearly all actives have a fitted effect of over 55% in size
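DT40 Tdp1-/-;hTDP1 cells, no CPT (DMSO vehicle only), 400 cells/well; compounds pin-transferred; ≥48 hr, 37 °C; CellTiter-Glo 30 min RT dark, luminescence read.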
S2 tox: viability counter-screen for ATXN expression inhibitors | S2 cells (HEK-293 line with an ATXN2-luciferase reporter) viability, CellTiter-Fluor protease fluorescence, 24 h | Potency, µM (doses to about 56.7 µM), most hits filed as cytotoxic | actives 0.49% (n = 400,000); further: nearly all actives have a fitted effect of over 40% in size
TGFb inhibitor: blocks TGF-b signaling; HepG2 CAGA-GFP TGF-b/SMAD3 reporter, GFP fluorescence, 18 h; TGF-beta stimulated, 500 pg/mL final; Potency, µM (titrated, usually from 46.1 µM), for the others: at the top dose activity, negative = inhibition, usual class: inhibitors; actives 1.2% (n = 410,000); AID 588855; further: on the % scale 0 is the no-effect control and ±100 the full control effect; nearly all actives have a fitted effect of over 65% in size
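Inhibition was scored as loss of TGF-beta-induced (500 pg/mL final, 18 hours, 37 degrees C) GFP in HEPG2 cells carrying a CAGA-GFP reporter, in DMEM with 1% FBS. Well GFP was summed per cell; Activity was normalised to unstimulated and stimulated DMSO wells, then concentration-response fitting.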
ATXN2 expr inh: inhibitors of ATXN2 expression | HEK-293 ATXN2-luciferase reporter, luminescence, 24 h | AID 1745845 | Potency, µM (top dose mostly 57 µM), for the others: at the top dose activity change, negative = inhibition, usual class: inhibitors | actives 0.72% (n = 360,000); further: on the % scale 0 is the no-effect control and ±100 the full control effect; nearly all actives have a fitted effect of over 55% in size
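ATXN2-luciferase reporter cells (luciferase flanked by upstream and downstream ATXN2 gene portions) were treated 24 h at 37 °C with compounds at up to 57 uM. SteadyGlo luminescence gave expression; GF-AFC fluorescence gave viability.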
HepG2 tox: HepG2 cytotoxicity, counter-screen for TGF-b inhibitors. actives 0.76% (n = 410,000). HepG2 CAGA-GFP viability, ATP luminescence, 18 h. Potency, µM (highest dose often 46.1 µM), without a hit: at the highest dose activity change, negative = cytotoxicity, actives largely listed as cytotoxic
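HepG2 CAGA-GFP cells (1000/well, DMEM with 1% FBS) received compound, then TGF-beta at 500 pg/mL final, and were incubated 18 hours at 37 degrees C. Viability was read by CellTiter-Glo luminescence. Media-only wells were set as complete cell-killing and DMSO as no toxicity.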
Active calls of the source: *; i = inactive; ? = inconclusive; / = not tested or not shown; [ ] = remark or other dose. Most compounds without a hit are left out; they make up all but 17% or so of the library. The call rests on the fitted dose curve; in most records, active means well fitted curve in the direction sought with a large enough effect; inconclusive means small, poorly fitted or top-dose-only effect, or another doubt; inactive means no such curve, though single readings can be large; an effect the other way counts as inactive or inconclusive. Potency means the concentration at half of the fitted maximal effect.

SMILES	DT40 TDP1 CPT	DT40 TDP1 no CPT	S2 tox	TGFb inhibitor	ATXN2 expr inh	HepG2 tox
N#Cc1c(N)sc2c1CCN(CCc1ccccc1)C2	18.4µM*	?	i	8.2%	-3.9%	1.7%
O=C(Nc1cccc2c1CCCC2)c1cc([N+](=O)[O-])ccc1Cl	?	25.9µM*	i	?	25.1µM*	-46.0%
Cc1ccc2cc(CCNS(=O)(=O)c3ccc(F)cc3)c(=O)[nH]c2c1	20.6µM*	18.4µM*	i	4.6%	1.2%	-16.3%
Cc1ccc(S(=O)(=O)Nc2cccc(C(=O)NCC(C)(C)N3CCOCC3)c2)cc1F	-1.1%	-3.1%	i	4.4%	-9.2%	6.8%
Cc1cccc(OCCc2c(C)[nH]c(=S)[nH]c2=O)c1	?	16.4µM*	i	-25.8%	-12.3%[11.3 µM]	-22.9%
CS(=O)(=O)c1ccc(Cl)c(NC(=O)COC(=O)c2ccc(F)cc2Cl)c1	11.0%	1.8%	i	-7.0%	-20.5%	-12.4%
O=C(NC1CCCCC1)C(c1ccco1)N(Cc1cccs1)C(=O)Cn1nnc2ccccc21 (stereo not given)	?	-26.7%	i	-6.8%	-0.4%	0.0%
CS(=O)(=O)N1CCN(C(=O)c2cc(-c3cccnc3)nc3ccc(Cl)cc23)CC1	0.0%	?	i	13.0%	-33.7%	3.0%
O=C(N/N=C/c1c[nH]c2ccc(Br)cc12)c1ccn(Cc2ccc(Cl)cc2)n1	?	20.6µM*	i	?	-5.7%	5.9%
Cc1oc2ncnc(N3CCCCC3)c2c1C(=O)NCC1CCN(Cc2ccccc2F)CC1	-25.0%	2.2%	i	-8.3%	-0.3%	-14.5%
CCOc1ccc(OCc2ccc(C(=O)NC(C)(C)C)o2)cc1	7.31µM*	?	i	-5.2%	-10.6%	0.4%
Clc1cccc(Cl)c1C1=NOC(c2nnc(-c3ccccc3)o2)C1 (stereo not given)	-24.8%	-20.6%	i	9.7%	34.4%	-1.0%
Cc1ccc(-n2ncc3c2CC(C)(C)CC3NC(=O)CCc2cccnc2)cc1 (stereo not given)	23.1µM*	16.4µM*	i	0.0%	-11.4%	-1.3%
COc1ccc(OC)c(CNc2ccc([N+](=O)[O-])cc2C)c1	5.8%	-0.1%	i	?	-13.9%	6.6%
CCNc1nc(NC(C)C)nc(N(C#N)CCOc2ccccc2)n1	23.1µM*	23.1µM*	i	?	-21.4%	-37.9%
COc1cc(C(CCN2CCCC(C)C2)c2c(OC)cc(OC)c3c(C)cc(=O)oc23)cc(OC)c1OC (stereo not given)	/	/	/	-4.0%	/	-37.8%
COC(=O)[C@@]12C[C@@H](CC(=O)N3CCSCC3)C(=O)N(Cc3ccco3)C1=CCC(C)(C)C2	-0.9%	?	/	/	/	/
O=C(NN1CCOCC1)NC12CC3CC(CC(C3)C1)C2	5.4%	-32.9%	i	0.5%	-7.6%	9.5%
O=C1C=C(c2cc3ccccc3s2)C[C@@H](c2ccc(F)cc2)C1	?	?	i	3.1%	16.9%	-3.9%
O=C(/C=C/c1ccco1)Nc1ccccn1	3.26µM*	3.26µM*	i	-10.5%	-11.3%	-52.4%
O=C(Nc1ccsc1C(=O)N1CCCC1)c1ccccc1	16.4µM*	20.6µM*	i	-2.2%	3.3%	-3.8%
Clc1ccccc1NCSC1=NCCS1	-29.5%	-28.7%	i	10.2%	-15.2%	2.9%
